According to article PMC7862700, “An all-to-all approach to the identification of sequence-specific readers for epigenetic DNA modifications on cytosine”:

Tests used:
Test in all cases: DAPPL (digital affinity profiling via proximity ligation, sequencing); 10 mM Tris-HCl pH 7.5, 50 mM NaCl, 1 mM DTT, 4% glycerol, room temperature, 30 min; GST-TFs on glutathione beads, 16-mer random dsDNA library, 0.1% formaldehyde crosslink after washing; high values mean tight binding
Details in all cases: protein: recombinant; tags: N-terminal GST; dsDNA, one strand shown
ERF = molecular target: T1, ERF (Homo sapiens, UniProt P50548 1-548)
T1 sequence: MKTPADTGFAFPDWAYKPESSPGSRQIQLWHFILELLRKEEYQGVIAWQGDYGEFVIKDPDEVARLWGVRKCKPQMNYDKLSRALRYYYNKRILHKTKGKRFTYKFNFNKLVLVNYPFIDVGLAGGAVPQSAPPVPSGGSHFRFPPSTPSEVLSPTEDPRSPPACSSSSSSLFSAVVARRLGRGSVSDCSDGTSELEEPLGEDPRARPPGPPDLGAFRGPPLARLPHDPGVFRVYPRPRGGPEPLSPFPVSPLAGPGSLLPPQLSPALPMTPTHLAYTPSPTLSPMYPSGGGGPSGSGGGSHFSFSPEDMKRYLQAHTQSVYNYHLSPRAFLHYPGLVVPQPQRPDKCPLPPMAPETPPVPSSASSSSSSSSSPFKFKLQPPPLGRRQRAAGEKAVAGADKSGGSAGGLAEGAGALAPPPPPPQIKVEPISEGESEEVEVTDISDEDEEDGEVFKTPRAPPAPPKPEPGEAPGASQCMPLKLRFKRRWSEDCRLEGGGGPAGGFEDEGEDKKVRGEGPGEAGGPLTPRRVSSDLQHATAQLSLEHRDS
Summary of the method: (§1)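 Human transcription factors fused to GST were expressed in yeast, captured on glutathione beads, given DNA barcodes and pooled with a GST-only negative control. Pools were incubated with 200 nmole of a 16-mer random double-stranded DNA library in Tris/NaCl/DTT/glycerol buffer at room temperature for 30 min. They were then washed, crosslinked with 0.1% formaldehyde, proximity-ligated (BsaI/T4 ligase, 1 h, 37 °C), PCR-amplified and sequenced on an Illumina NextSeq500. Binding signal is each 6-mer's read frequency for a factor divided by its frequency for the GST control.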

ETV3L = molecular target: T2, ETV3L (Homo sapiens, UniProt Q6ZN32 1-361)
T2 sequence: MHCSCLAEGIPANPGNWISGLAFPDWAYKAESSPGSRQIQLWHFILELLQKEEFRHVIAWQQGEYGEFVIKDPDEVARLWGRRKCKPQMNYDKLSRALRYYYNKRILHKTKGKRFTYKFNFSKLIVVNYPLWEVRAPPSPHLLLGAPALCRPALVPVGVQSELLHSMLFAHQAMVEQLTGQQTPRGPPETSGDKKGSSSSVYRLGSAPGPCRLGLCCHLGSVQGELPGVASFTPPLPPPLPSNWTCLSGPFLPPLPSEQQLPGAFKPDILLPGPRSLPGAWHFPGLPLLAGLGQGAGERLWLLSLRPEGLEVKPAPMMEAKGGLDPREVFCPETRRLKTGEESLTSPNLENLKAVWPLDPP
Summary of the method: as §1

ETS2 = molecular target: T3, ETS2 (Homo sapiens, UniProt P15036 1-469)
T3 sequence: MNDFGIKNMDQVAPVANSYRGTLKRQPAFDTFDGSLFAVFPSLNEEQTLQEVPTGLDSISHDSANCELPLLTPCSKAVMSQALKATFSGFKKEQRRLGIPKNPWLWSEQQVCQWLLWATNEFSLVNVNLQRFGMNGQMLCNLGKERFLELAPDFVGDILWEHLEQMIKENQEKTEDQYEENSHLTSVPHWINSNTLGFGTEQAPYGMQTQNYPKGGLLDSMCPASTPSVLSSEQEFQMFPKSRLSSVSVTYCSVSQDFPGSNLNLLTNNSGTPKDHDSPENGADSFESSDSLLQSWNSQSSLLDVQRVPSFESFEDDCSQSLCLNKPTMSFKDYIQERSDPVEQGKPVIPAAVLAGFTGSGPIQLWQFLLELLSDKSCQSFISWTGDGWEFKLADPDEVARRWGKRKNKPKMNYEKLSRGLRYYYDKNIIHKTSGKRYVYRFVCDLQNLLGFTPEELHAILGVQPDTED
Summary of the method: as §1

SPDEF = molecular target: T4, SPDEF (Homo sapiens, UniProt O95238 1-335)
T4 sequence: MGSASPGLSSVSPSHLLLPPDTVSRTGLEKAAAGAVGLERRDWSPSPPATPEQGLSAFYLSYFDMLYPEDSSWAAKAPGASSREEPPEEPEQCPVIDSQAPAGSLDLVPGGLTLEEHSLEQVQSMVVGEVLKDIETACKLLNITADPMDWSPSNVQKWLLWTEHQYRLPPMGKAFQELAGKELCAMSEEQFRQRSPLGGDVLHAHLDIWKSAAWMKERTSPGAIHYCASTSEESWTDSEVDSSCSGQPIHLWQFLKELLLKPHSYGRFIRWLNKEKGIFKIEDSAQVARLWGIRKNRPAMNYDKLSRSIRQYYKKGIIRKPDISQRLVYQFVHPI
Summary of the method: as §1

ETV7 = molecular target: T5, ETV7 (Homo sapiens, UniProt Q9Y603 1-341)
T5 sequence: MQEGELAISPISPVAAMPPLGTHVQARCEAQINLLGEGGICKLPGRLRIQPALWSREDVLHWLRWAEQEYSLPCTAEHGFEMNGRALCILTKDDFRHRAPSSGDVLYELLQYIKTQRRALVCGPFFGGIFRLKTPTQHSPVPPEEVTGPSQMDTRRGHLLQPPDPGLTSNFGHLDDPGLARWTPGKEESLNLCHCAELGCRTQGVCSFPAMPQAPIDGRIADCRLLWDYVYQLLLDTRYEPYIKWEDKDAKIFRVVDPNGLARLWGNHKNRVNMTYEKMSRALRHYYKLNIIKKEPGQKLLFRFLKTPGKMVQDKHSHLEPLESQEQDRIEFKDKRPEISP
Summary of the method: as §1

ELF5 = molecular target: T6, ELF5 (Homo sapiens, UniProt Q9UKW6-2 1-255)
T6 sequence: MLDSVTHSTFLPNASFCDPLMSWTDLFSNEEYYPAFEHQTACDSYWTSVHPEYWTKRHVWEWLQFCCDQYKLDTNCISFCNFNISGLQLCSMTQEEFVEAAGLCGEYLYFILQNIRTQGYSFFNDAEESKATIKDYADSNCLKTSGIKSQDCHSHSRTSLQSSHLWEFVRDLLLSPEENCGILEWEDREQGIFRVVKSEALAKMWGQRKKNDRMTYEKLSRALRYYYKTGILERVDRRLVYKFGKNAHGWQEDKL
Summary of the method: as §1

ETV3 = molecular target: T7, ETV3 (Homo sapiens, UniProt P41162-2 1-143)
T7 sequence: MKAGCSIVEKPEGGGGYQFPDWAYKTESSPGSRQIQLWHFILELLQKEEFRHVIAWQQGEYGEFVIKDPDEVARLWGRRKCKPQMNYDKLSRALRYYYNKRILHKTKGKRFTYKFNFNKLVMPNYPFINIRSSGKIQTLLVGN
Summary of the method: as §1

ETV6 = ETV6 (Homo sapiens, UniProt P41212 1-452)
ETV6, sequence (P41212 whole entry): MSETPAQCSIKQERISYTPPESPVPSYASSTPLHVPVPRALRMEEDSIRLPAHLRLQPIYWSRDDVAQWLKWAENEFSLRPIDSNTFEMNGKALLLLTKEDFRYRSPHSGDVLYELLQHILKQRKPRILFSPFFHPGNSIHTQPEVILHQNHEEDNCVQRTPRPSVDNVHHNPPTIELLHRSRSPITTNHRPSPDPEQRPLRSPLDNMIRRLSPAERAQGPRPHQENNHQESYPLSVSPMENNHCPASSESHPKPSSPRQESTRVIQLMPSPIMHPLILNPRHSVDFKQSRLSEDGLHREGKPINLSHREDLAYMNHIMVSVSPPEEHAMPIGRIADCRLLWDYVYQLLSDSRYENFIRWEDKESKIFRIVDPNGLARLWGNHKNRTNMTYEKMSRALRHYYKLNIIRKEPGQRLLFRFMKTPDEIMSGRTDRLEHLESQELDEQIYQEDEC
Summary of the method: as §1

Sequence	binding signal (ERF)	binding signal (ETV3L)	binding signal (ETS2)	binding signal (SPDEF)	binding signal (ETV7)	binding signal (ELF5)	binding signal (ETV3)	binding signal (ETV6)
CTTTAA	1.32 fold enrichment (6-mer frequency, TF over GST control)	1.34 fold enrichment (6-mer frequency, TF over GST control)	1.33 fold enrichment (6-mer frequency, TF over GST control)	1.28 fold enrichment (6-mer frequency, TF over GST control)	1.2 fold enrichment (6-mer frequency, TF over GST control)	1.32 fold enrichment (6-mer frequency, TF over GST control)	1.23 fold enrichment (6-mer frequency, TF over GST control)	1.23 fold enrichment (6-mer frequency, TF over GST control)
GTTTCA	1.35 fold enrichment (6-mer frequency, TF over GST control)	1.35 fold enrichment (6-mer frequency, TF over GST control)	1.34 fold enrichment (6-mer frequency, TF over GST control)	1.22 fold enrichment (6-mer frequency, TF over GST control)	1.21 fold enrichment (6-mer frequency, TF over GST control)	1.35 fold enrichment (6-mer frequency, TF over GST control)	1.3 fold enrichment (6-mer frequency, TF over GST control)	1.21 fold enrichment (6-mer frequency, TF over GST control)
CATCCG	1.86 fold enrichment (6-mer frequency, TF over GST control)	2.11 fold enrichment (6-mer frequency, TF over GST control)	2.16 fold enrichment (6-mer frequency, TF over GST control)	3.63 fold enrichment (6-mer frequency, TF over GST control)	1.96 fold enrichment (6-mer frequency, TF over GST control)	2.53 fold enrichment (6-mer frequency, TF over GST control)	2.43 fold enrichment (6-mer frequency, TF over GST control)	2.03 fold enrichment (6-mer frequency, TF over GST control)
TTGCGG	1.25 fold enrichment (6-mer frequency, TF over GST control)	1.3 fold enrichment (6-mer frequency, TF over GST control)	1.21 fold enrichment (6-mer frequency, TF over GST control)	1.24 fold enrichment (6-mer frequency, TF over GST control)	1.29 fold enrichment (6-mer frequency, TF over GST control)	1.24 fold enrichment (6-mer frequency, TF over GST control)	1.34 fold enrichment (6-mer frequency, TF over GST control)	1.41 fold enrichment (6-mer frequency, TF over GST control)
